From PubChem BioAssay (NCI)
The panel holds about 79,000 compounds, 15% with a hit somewhere; the sample as a whole holds those more often. Unmarked numbers belong to inactive results. Calls of active or inactive are those of the source. No stated cut-off is given here; in the data, active means growth inhibition above about 70%; inactive means the rest.

How the values were obtained:
[1] = NCI Yeast Anticancer Drug Screen. Data for the rad50 strain (AID 155);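 further: 0% = growth of vehicle-only cultures of the same strain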; settings: S. cerevisiae rad50 strain growth inhibition, active compounds read high
Method in brief: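 A DNA repair-deficient yeast mutant serves as the test organism; compound-induced growth inhibition is calculated against vehicle-treated cells.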

[2] = NCI Yeast Anticancer Drug Screen. Data for the mec2-1 strain (AID 157); settings: S. cerevisiae mec2-1 strain, active compounds read high
Method in brief: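 Yeast mec2-1 mutant treated with compound. Readout: growth inhibition vs vehicle controls.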

[3] = NCI Yeast Anticancer Drug Screen. Data for the sgs1 mgt1 strain (AID 161);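 further: 0% = growth of cultures given vehicle only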; settings: S. cerevisiae sgs1 mgt1 strain, active compounds read high
Method in brief: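 Test agents were incubated with a DNA-repair-mutant yeast strain. Growth was then read and compared against vehicle-treated controls.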

[4] = NCI Yeast Anticancer Drug Screen. Data for the cln2 rad14 strain (AID 165);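 further: 0% = growth equal to vehicle treated cultures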; settings: S. cerevisiae cln2 rad14 strain, active compounds read high
Method in brief: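 cln2 rad14 yeast strain; compound exposure; growth inhibition read vs vehicle controls.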

[5] = NCI Yeast Anticancer Drug Screen. Data for the bub3 strain (AID 167); settings: S. cerevisiae bub3 mutant strain, active compounds read high
Method in brief: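 Inhibition values come from growth of compound-treated mutant yeast normalised to vehicle-treated controls.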

[6] = NCI Yeast Anticancer Drug Screen. Data for the mlh1 rad18 strain (AID 175); settings: S. cerevisiae mlh1 rad18 strain growth inhibition, active compounds read high
Method in brief: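 Yeast w/ defined DNA-repair lesions; compound exposure; growth vs vehicle controls → % inhibition.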

[7] = at 5.0 µM (retest, dose inferred, filed as 0.5)
[8] = at 50.0 µM (retest, dose inferred, filed as 5.0)

SMILES | growth inhibition [1, 7] | growth inhibition [1, 8] | growth inhibition ([1]; at 50.0 µM) | growth inhibition [2, 7] | growth inhibition [2, 8] | growth inhibition ([2]; at 50.0 µM) | growth inhibition [3, 7] | growth inhibition [3, 8] | growth inhibition ([3]; at 50.0 µM) | growth inhibition [4, 7] | growth inhibition [4, 8] | growth inhibition ([4]; at 50.0 µM) | growth inhibition [5, 7] | growth inhibition [5, 8] | growth inhibition ([5]; at 50.0 µM) | growth inhibition [6, 7] | growth inhibition [6, 8] | growth inhibition ([6]; at 50.0 µM)
CCOC(=O)C1CC2(CCC1N)c1ccccc1-c1ccccc12 (stereo not given) | 3% | 28% | 28.6% | -5% | 8% | 47.5% | -2% | 27% | 44.5% | -5% | 34% | 22.9% | -5% | 23% | 90.7% (active) | 1% | 81% (active) | 37.5%
CCOC(=O)Nc1ccc(SCC2COC(Cn3ccnc3)(c3ccc(Cl)cc3Cl)O2)cc1 (stereo not given) | 89% (active) | 91% (active) | 97% (active) | 72% (active) | 93% (active) | 96.2% (active) | 84% (active) | 94% (active) | 49.1% | 60% | 90% (active) | 98% (active) | 91% (active) | 93% (active) | 94.5% (active) | 61% | 90% (active) | 95.2% (active)
O=c1c2ccccc2sc2c([N+](=O)[O-])ccc(NCCNCCO)c12 | 57% | 98% (active) | 87.2% (active) | 35% | 99% (active) | 92.1% (active) | 18% | 98% (active) | 86.7% (active) | 25% | 98% (active) | 87.2% (active) | 21% | 99% (active) | 88.5% (active) | 35% | 98% (active) | 83.3% (active)
O=C(c1ccccc1)c1ccc(Br)cc1O | -3% | 21% | 57% | -9% | 12% | 21.9% | -4% | 33% | 31.8% | -5% | 9% | 28.1% | -12% | -11% | 38.1% | 1% | 8% | 68.8%
C/C(=N\NC(=S)Nc1ccc(Cl)cc1)c1nc2ncccc2[nH]1 | 3% | 98% (active) | 89.8% (active) | -6% | 98% (active) | 90.2% (active) | 0% | 96% (active) | 85.2% (active) | -38% | 99% (active) | 87.9% (active) | -28% | 95% (active) | 90.1% (active) | -1% | 98% (active) | 85.4% (active)
COc1cc(C2c3cc4c(cc3[C@@H](Nc3cccc(O)c3)C3COC(=O)[C@H]23)OCO4)cc(OC)c1O (stereo not given in full) | 96% (active) | 97% (active) | 85% (active) | 96% (active) | 98% (active) | 90.7% (active) | 28% | 97% (active) | 88.5% (active) | 33% | 90% (active) | 88.8% (active) | 21% | 93% (active) | 87.7% (active) | 94% (active) | 97% (active) | 87% (active)
Clc1ccc(CNc2ccc(Br)cc2)cc1 | 0% | 82% (active) | 94.5% (active) | 3% | 93% (active) | 85.5% (active) | 4% | 94% (active) | 95.8% (active) | -9% | 80% (active) | 82.2% (active) | 3% | 86% (active) | 85.2% (active) | -1% | 91% (active) | 87.7% (active)
O=C1c2cc([N+](=O)[O-])cc3cc([N+](=O)[O-])cc(c23)C(=O)N1CCCNCCNCCCN1C(=O)c2cc([N+](=O)[O-])cc3cc([N+](=O)[O-])cc(c23)C1=O | 85% (active) | 93% (active) | 61% | 32% | 96% (active) | 77.4% (active) | 93% (active) | 94% (active) | 80.9% (active) | 22% | 92% (active) | 83% (active) | 9% | 95% (active) | 83.7% (active) | 66% | 91% (active) | 77.3% (active)
O=C(NNc1ccccc1)c1ccccc1Cl | -3% | 93% (active) | 97.5% (active) | 9% | 89% (active) | 92% (active) | 15% | 91% (active) | 96% (active) | -9% | 89% (active) | 93% (active) | -14% | 95% (active) | 95.7% (active) | 13% | 97% (active) | 95.6% (active)
COc1cccc(/C=C/C(C)=O)c1OC | 2% | 35% | 76% (active) | 4% | 8% | 13.9% | -1% | 3% | 24.5% | -4% | 4% | 21.9% | -2% | -1% | 5.2% | -4% | 7% | 37.5%
NC(=O)Nc1cc(=O)[nH]c(=S)[nH]1 | -2% | -2% | 6.9% | 4% | -1% | 8.65% | 0% | 0% | -9.9% | -1% | -5% | 5.05% | -1% | -4% | 42.4% | -3% | -2% | -23.1%
CCc1cccc(CC)c1NC1=C(Cl)C(=O)c2ccccc2C1=O | 99% (active) | 99% (active) | -21.1% | 100% (active) | 99% (active) | 5% | 99% (active) | 99% (active) | 14.5% | 95% (active) | 98% (active) | -26.9% | 99% (active) | 98% (active) | 5.15% | 99% (active) | 98% (active) | 19.1%
[Cl][Pt+2][Cl].[NH-]c1cc2ccccc2cc1[NH-] | 2% | 0% | 64.5% | -34% | 16% | 51.4% | 0% | 1% | 69.2% | 1% | 17% | 45% | 0% | 14% | 20.4% | 0% | -24% | 76.2% (active)
O/N=C(/CCc1ccccc1Cl)c1ccccc1 | 3% | 34% | 94% (active) | -5% | 55% | 93.6% (active) | 3% | 75% (active) | 96.3% (active) | -2% | 41% | 90.1% (active) | 6% | 61% | 87.2% (active) | 1% | 80% (active) | 93.3% (active)
CN(C)CCCSc1c2ccccc2nc2cc(NCC(=O)Nc3ccccc3-c3ccccc3NC(=O)CNc3ccc4c(SCCCN(C)C)c5ccccc5nc4c3)ccc12 | 53% | 98% (active) | 90.6% (active) | 38% | 99% (active) | 92.5% (active) | 32% | 98% (active) | 93.3% (active) | 30% | 63% | 78.3% (active) | 39% | 98% (active) | 91.5% (active) | 41% | 98% (active) | 90.7% (active)
Fc1ccc2nncc(SCc3ccccc3)c2c1 | 1% | 97% (active) | 97.9% (active) | 10% | 99% (active) | 97.2% (active) | 11% | 98% (active) | 93.2% (active) | 3% | 95% (active) | 91.5% (active) | 2% | 97% (active) | 97% (active) | -2% | 98% (active) | 95.5% (active)
Nc1c(/C=C/c2cc3ccc(C4=NCCN4)cc3[nH]2)[nH]c2cc(C3=NCCN3)ccc12 | 78% (active) | 97% (active) | 89.3% (active) | 41% | 96% (active) | 89% (active) | 36% | 94% (active) | 89.2% (active) | 47% | 94% (active) | 89.5% (active) | 42% | 92% (active) | 86.5% (active) | 36% | 96% (active) | 90.5% (active)
OC1OCC(OCc2ccccc2)C(OCc2ccccc2)C1OCc1ccccc1 (stereo not given) | -4% | 61% | 97.4% (active) | -25% | 59% | 96.9% (active) | -3% | 68% | 96.7% (active) | -3% | 59% | 81.5% (active) | -5% | 51% | 97.7% (active) | 10% | 86% (active) | 98.5% (active)
Oc1cccc(/C=C/c2ccncc2)c1 | 0% | 28% | 75.1% (active) | -4% | 13% | 37.6% | -3% | 25% | 65.5% | -6% | 15% | 25.9% | -6% | 22% | 63.8% | -1% | 12% | 65.5%
COc1cc(C2C=C(c3ccccc3)Oc3cc4c(cc32)OCO4)cc(OC)c1OC (stereo not given) | 8% | 21% | -30.1% | -11% | 16% | -39.9% | -13% | 25% | -7.8% | -10% | 27% | -5.3% | -33% | 38% | 11.9% | 1% | 23% | 3.4%
